From PubChem
In the library only some 1.1% were active in any assay of this set; here they are far more common.
FBPA Giardia inh: blocks Giardia fructose-bisphosphate aldolase activity; A8B2U2; Potency, µM (series often up to 59.6 µM), for inactives: top-dose activity, negative = inhibition, hits mostly inhibitors; purified Giardia FBPA; 290,000 compounds, 0.71% hits; further: potency means the concentration at half of the fitted maximal effect; on the % scale 0 is the no-effect control and ±100 the full control effect; nearly all actives have a fitted effect of over 55% in size
Target sequence (A8B2U2 whole entry, looked up): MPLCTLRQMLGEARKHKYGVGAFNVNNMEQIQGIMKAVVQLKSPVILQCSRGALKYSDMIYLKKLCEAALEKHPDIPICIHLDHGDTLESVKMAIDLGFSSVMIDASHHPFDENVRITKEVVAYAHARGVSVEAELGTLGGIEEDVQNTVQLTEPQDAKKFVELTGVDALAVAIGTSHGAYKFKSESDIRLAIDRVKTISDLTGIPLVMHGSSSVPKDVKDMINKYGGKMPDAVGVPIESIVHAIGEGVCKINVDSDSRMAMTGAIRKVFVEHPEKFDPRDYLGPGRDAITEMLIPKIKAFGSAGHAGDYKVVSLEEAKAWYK
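40 nM FBPA preincubated 10 min at RT with compound (up to 57.5 uM final), then substrate plus GAPDH/TPI/NAD/arsenate coupling and diaphorase/resazurin added. Fluorescence read after 20 min at RT, 525/598 nm.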
SARS PLpro yeast-1: inhibitors of SARS-CoV papain-like protease in yeast. S. cerevisiae expressing SARS-CoV PLpro, growth rescue. 330,000 compounds, 0.19% hits. Potency, µM (top dose mostly 32.9 µM), for inactives: at the top dose activity, positive = growth rescue, actives largely listed as activators; calls by dose curve; further: potency means the concentration at half of the fitted maximal effect; 0% is about no effect; nearly all actives have a fitted effect of over 55% in size
AmpC detergent: blocks E. coli AmpC beta-lactamase in detergent assay; Potency, µM (doses to about 114 µM), without a hit: at the highest dose activity change, negative = inhibition, actives largely listed as inhibitors; AmpC hydrolysis of nitrocefin, absorbance 480 nm, 0.01% Triton; 370,000 compounds, 0.041% hits; P00811; AID 485294;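 further: potency means the concentration at half of the fitted maximal effect; 0% = no-compound wells and -100% = no-enzyme wells; nearly all actives have a fitted effect of over 25% in size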
Target sequence (P00811 whole entry, looked up): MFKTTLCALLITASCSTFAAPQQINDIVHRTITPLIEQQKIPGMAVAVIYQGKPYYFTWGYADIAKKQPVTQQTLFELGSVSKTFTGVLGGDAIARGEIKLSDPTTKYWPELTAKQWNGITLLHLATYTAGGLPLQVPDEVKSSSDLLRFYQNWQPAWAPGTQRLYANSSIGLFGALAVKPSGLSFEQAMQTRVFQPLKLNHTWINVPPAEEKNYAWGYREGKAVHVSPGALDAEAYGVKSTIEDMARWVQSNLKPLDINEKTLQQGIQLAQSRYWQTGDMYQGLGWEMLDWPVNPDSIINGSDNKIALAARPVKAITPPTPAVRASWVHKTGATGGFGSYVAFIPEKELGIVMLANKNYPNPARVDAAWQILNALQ
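AmpC (5.3 nM in the dispensed reagent) in 20 mM phosphate pH 7.0 with 0.01% (detergent screen) or 0.0001% Triton X-100 was preincubated with compounds for 15 min at room temperature. Nitrocefin was then added from an 800 uM solution, and hydrolysis was followed at 480 nm.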
AmpC no deterg: blocks E. coli AmpC beta-lactamase in detergent-free assay | P00811 | AmpC nitrocefin hydrolysis, absorbance 480 nm, 0.0001% Triton | Potency, µM (titrated, usually from 57.1 µM), for the others: top-dose activity change, negative = inhibition, most hits filed as inhibitors | 330,000 compounds, 0.52% hits | AID 485341;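 further: potency means the concentration at half of the fitted maximal effect; plate controls were no compound for no effect and no enzyme for full effect; nearly all actives have a fitted effect of over 20% in size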
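AmpC (5.3 nM in the dispensed reagent) in 20 mM phosphate pH 7.0 with 0.01% (detergent screen) or 0.0001% Triton X-100 was preincubated with compounds for 15 min at room temperature. Nitrocefin was then added from an 800 uM solution, and hydrolysis was followed at 480 nm.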
SARS PLpro yeast-2: Validates SARS-CoV PLpro inhibitor hits in yeast; shares compounds with SARS PLpro yeast-1; yeast expressing SARS-CoV PLpro, growth phenotype rescue; calls only; 1,000 compounds, 19% hits; AID 652038; call rule not given here
* = called active by the depositor; i = inactive; ? = inconclusive; · = not tested or not shown; + = active, no number; [ ] = remark or other dose. Unless noted, the call rests on the fitted dose curve; in most records, active means well fitted curve in the direction sought with a large enough effect; inconclusive means small, poorly fitted or top-dose-only effect, or another doubt; inactive means no such curve, though single readings can be large; an effect the other way counts as inactive or inconclusive.

SMILES	FBPA Giardia inh	SARS PLpro yeast-1	AmpC detergent	AmpC no deterg	SARS PLpro yeast-2
CCN(CC)S(=O)(=O)c1ccc(S(=O)(=O)N2CCCC2C(=O)O)cc1 (configuration not stated)	10%	22µM*	?	-10%	i
COCc1cc(C2C(C(=O)c3ccco3)=C(O)C(=O)N2CCOCCO)ccc1O (configuration not stated)	-20%	2.8µM*	?	-10%	i
O=C(Cc1cnn(-c2ccccc2)c1)c1ccc(O)c(O)c1O	3.5µM*	?	0%	-55%	i
CCC(C)C(=O)Nc1nccs1 (configuration not stated)	?	10µM*	2%	-18%	i
Cc1ccccc1NC1=C(Cl)C(=O)N(C2CCCCC2)C1=O	-5%	-34%	-1%	-46%	·
Cc1ccc(NS(=O)(=O)c2cc(C(=O)NCc3cccnc3)ccc2C)cc1	·	-3%	4%	-37%	·
O=P(N1CCCCC1)(N1CCCCC1)C(Cl)(Cl)Cl	8%	?	2%	18%	i
CC(C)CCNC(=S)Nc1ccccc1F	1%	?	1%	-13%	+
Cc1nc2c(c(C)nn2-c2ccccc2)c(C)c1CCC(=O)Nc1ccc(F)cc1	·	·	17%	·	·
O=C(NCc1ccc2c(c1)OCO2)c1ccccc1	4%	-1%	1%	-26%	·
CCCN(CC(=O)Nc1ccc(C)cc1Br)CC(=O)Nc1ccc(F)c(F)c1F	-5%	?	-6%	43%	i
O=C(c1ccc2c(c1)N(Cc1ccc(F)cc1)C(=O)c1ccccc1S2=O)N1CCC(Cc2ccccc2)CC1 (configuration not stated)	·	·	17%	·	·
CCCCCCCCCCCCOCCOCCOCCOCCOCCOCCOCCOCCOCCO	8%	·	·	·	·
Cc1ccc(/C=C2\SC(=S)N(C3CCS(=O)(=O)C3)C2=O)o1 (configuration not stated)	?	-2%	2%	-47%	·
COc1ccc(Nc2ncnc3c2cnn3-c2ccc(C)cc2)cc1Cl	·	·	7%	·	·
CCN1CCN(c2c(S(=O)(=O)c3ccc(C)c(C)c3)cnc3cc(OC)c(OC)cc23)CC1	·	·	-4%	·	·
COc1ccc(C2OC(=O)c3ccccc3S2)cc1 (configuration not stated)	-1%	?	?	-27%	i
CC1=C(C(=O)Nc2ccccc2)C(c2ccc(C(=O)O)cc2)n2nc(SCC(=O)c3ccc(C)cc3)nc2N1 (configuration not stated)	·	·	9%	·	·
O=c1c2c3c(sc2nc2n1CCCCC2)CCCC3	1%	4.5µM*	-13%	-1%	i
COc1ccc(C)cc1S(=O)(=O)Nc1ccc(F)cc1	-6%	?	-3%	-13%	i
CCOC(=O)CCCNC(=O)N1CCc2nc(-c3ccccc3)c3c(c2C1)CO[C@@H](C)C3	6%[12.9 µM]	·	·	·	·
COCCCNC(=O)C1CCN(C(=O)c2ccc(-n3ccc4ccccc43)s2)CC1	·	·	4%	·	·
CCCCCCN(C(=O)CCCN1C(=O)NC(c2ccc([N+](=O)[O-])cc2)C(C(=O)OCc2ccccc2)=C1C)C(C)C(=O)NCCCC (configuration not stated)	·	?	·	16%	i
Cc1cc(=O)[nH]c(N/N=C/c2ccccn2)n1	?	?	-7%	-3%	i
Cc1cccc(OCCOCCN2CCNCC2)c1C	-4%	-2%	?	32%	·
SMILES	FBPA Giardia inh	SARS PLpro yeast-1	AmpC detergent	AmpC no deterg	SARS PLpro yeast-2
Cc1ccc(C(=O)N/N=C/C=C/c2ccccc2)cc1	8%	-1%	0%	-28%	·
CC#CCN1c2ccccc2[C@]23C[C@@H](C(=O)OC)N(C(=O)c4cccs4)C2=NC(C(=O)OC)=C(C(=O)OC)[C@H]13	5%[12.9 µM]	·	·	·	·
CCOc1ccc(C(=O)N(Cc2nc(-c3cccc(C)c3)no2)C(C)C)cc1	·	·	14%	·	·
O=C1/C(=C\c2ccco2)SC(=S)N1c1ccc(O)cc1	?	·	-14%	?	i
CCN(CC)c1ccc(C(=O)N2CCN(Cc3ccccc3)CC2)cc1	-4%	19%	?	94%	·
O=C(CCC1N=C2c3ccccc3N=C(SCc3ccc(F)cc3)N2C1=O)NCCc1ccccc1 (configuration not stated)	·	·	8%	·	·
COc1ccc2oc(C(=O)OCC(=O)N(C)CC(=O)Nc3ccc(F)cc3)c(C)c2c1	·	?	1%	22%	i
CC(=O)NCCc1cc2ccc(C)cc2[nH]c1=O	0%	?	-7%	-18%	i
COC(=O)c1cc(OC)c(OC)cc1NCC(=O)Nc1ccc(C)cc1	2%	4.5µM*	0%	-1%	i
Cc1cccc(CN2CC34C=CC(CC3S2(=O)=O)O4)c1 (configuration not stated)	8%	·	·	·	·
CCCCN(C(=O)CSc1nnc(-c2ccc(OC)cc2)n1CC)c1c(N)n(Cc2ccccc2)c(=O)[nH]c1=O	3%	?	-1%	5%	i
Nc1cc(Cl)nc(N/N=C/c2c(O)ccc3ccccc23)n1	-4%	2.5µM*	-12%	-35%	i
CCOC(=O)/C(C#N)=C/c1c(OCC)n(CC)c2ccccc12	-3%	13µM*	-22%	-9%	i
Cc1cc(C)nc(NS(=O)(=O)c2ccc(NC(=S)NC(=O)CC(C)C)cc2)n1	0%	?	0%	-25%	i
COc1ccc(-c2noc(-c3ccc(NCc4ccc(C)cc4)c([N+](=O)[O-])c3)n2)cc1OC	·	·	-3%	·	·
Cc1cc(C)cc(NS(=O)(=O)c2ccc3[nH]cc(C(=O)NCc4ccccc4Cl)c(=O)c3c2)c1	·	·	-2%	·	·
CCCc1cc(=O)[nH]c2nnc(SCC(=O)Nc3ccc(NC(C)=O)cc3)n12	·	·	-12%	-1%	·
O=C(CCCOc1ccc(Cl)cc1Cl)N/N=C/c1ccccc1O	-8%	?	-11%	-15%	i
COc1ccc(NC(=O)c2ccco2)cc1NC(=O)c1ccc(OC(C)C)cc1	·	·	4%	·	·
CCOc1ccc(NC(=O)C2CCN(C(=O)N3CC(C)Oc4ccc(Cl)cc43)CC2)cc1 (configuration not stated)	·	·	-2%	·	·
C=C[C@@]1(C)CC(=O)[C@]2(O)[C@@]3(C)[C@H](O)CCC(C)(C)[C@@H]3[C@H](O)[C@H](OC(C)=O)[C@@]2(C)O1	0%	·	·	·	·
CCCCN(c1ccccc1)S(=O)(=O)c1cccc(C(=O)O)c1	?	1%	4%	-38%	·
CCCCN1CC(=O)N2[C@H]3c4ccc(OC)cc4OC[C@@H]3[C@H](c3ccccc3)[C@]2(C)C1=O	·	?	3%	97%	i
